Screening results (PubChem)
TDP1 cell CPT – qHTS for Inhibitors of human tyrosyl-DNA phosphodiesterase 1 (TDP1): qHTS in cells in presence of CPT | chicken DT40 Tdp1-/-;hTDP1 cells + 20 nM CPT, ATP luminescence, 48 h | Potency, µM (titrated, usually from 46.2 µM), usual class: inhibitors | 420,000 tested, 12% active | AID 686979, 2013; also: nearly all actives have a fitted effect of over 55% in size
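Chicken DT40 Tdp1-/- cells stably complemented with human TDP1 were seeded at 400 cells/well in medium containing 20 nM camptothecin, exposed to pin-transferred compounds, and grown at 37 °C for at least 48 hr. Viability was read as ATP luminescence.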
KB-3-1 cytotox – qHTS assay for MDR1-selective chemotherapeutics: Primary screen using the parental adenocarcinoma cell KB-3-1; KB-3-1 viability, CellTiter-Glo ATP luminescence, 72 h; AID 1347075, 2019; Potency, µM (top dose mostly 46.1 µM), hits mostly cytotoxic; 400,000 tested, 1.4% active; also: nearly all actives have a fitted effect of over 60% in size
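Cytotoxicity measured as CellTiter-Glo luminescence after 72 h at 37 C. Compound titrations were pinned onto drug-naive KB-3-1 parental adenocarcinoma cells grown in DMEM with 10% FBS, and normalized data fitted to concentration-response curves.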
HT1080-NT tox – qHTS for induction of synthetic lethality in tumor cells producing 2HG: qHTS for the HT-1080-NT fibrosarcoma cell line. Potency, µM (top dose mostly 46.1 µM), actives largely listed as cytotoxic. AID 686970, 2013. HT-1080-NT fibrosarcoma viability, CellTiter-Glo ATP luminescence, 48 h. 360,000 tested, 1.6% active;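 also: NT is the 2HG producing partner of a matched IDH1 knockdown line; nearly all actives have a fitted effect of over 55% in size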
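HT-1080-NT; 750 cells/well; 5% FBS RPMI; 48 h compound, 37 degrees C; CellTiter-Glo luminescence; curve fitting and curve-class assignment.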
KB-V1 MDR tox – qHTS assay for MDR1-selective chemotherapeutics: Primary screen using the drug-selected MDR subline cells KB-V1; AID 1347076, 2019; Potency, µM (top dose mostly 46.1 µM), usual class: cytotoxic; KB-V1 MDR cells viability, CellTiter-Glo, 72 h; 400,000 tested, 3.4% active; also: nearly all actives have a fitted effect of over 60% in size
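Cells of the MDR subline KB-V1 are plated, dosed with compound at multiple concentrations, and incubated 72 h at 37 degrees C; CellTiter-Glo is then added and luminescence read after 10 min.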
HT1080 IDH1KD tx – qHTS for induction of synthetic lethality in tumor cells producing 2HG: qHTS for the HT-1080-IDH1KD cell line. HT-1080 IDH1 knockdown viability, ATP luminescence, 48 h. Potency, µM (doses to about 46.1 µM), most hits filed as cytotoxic. 360,000 tested, 2% active. AID 686971, 2013
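CellTiter-Glo luminescence after 48 h compound exposure at 37 degrees C of IDH1-knockdown HT-1080 cells in 5% FBS RPMI. %Activity scaled between DMSO wells and cell-free media wells, with curves fitted and assigned curve classes.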
TDP1 cell noCPT – qHTS for Inhibitors of human tyrosyl-DNA phosphodiesterase 1 (TDP1): qHTS in cells in absence of CPT; DT40 Tdp1-/- hTDP1 cells, no CPT, ATP luminescence, 48 h; Potency, µM (highest dose often 46.2 µM), actives largely listed as inhibitors; 420,000 tested, 15% active; also: nearly all actives have a fitted effect of over 55% in size
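No-CPT arm: Tdp1-/-;hTDP1 DT40 cells (400/well) plus compounds, incubated ≥48 hr at 37 °C. Readout CellTiter-Glo luminescence.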
Numbers stand for hits; – = inactive; ? = inconclusive; · = no result given. This is a sample that favours compounds with a hit; in the whole collection about 19% have one here. Calls follow the shape of the dose curve; as a rule, active = well fitted curve in the direction sought with a large enough effect; inconclusive = small, poorly fitted or top-dose-only effect, or another doubt; inactive = no such curve, though single readings can be large; an effect the other way counts as inactive or inconclusive.

SMILES	TDP1 cell CPT	KB-3-1 cytotox	HT1080-NT tox	KB-V1 MDR tox	HT1080 IDH1KD tx	TDP1 cell noCPT
O=C(Nc1ccc2nc(-c3ccco3)c(-c3ccco3)nc2c1)NC1CC1	21µM	–	–	?	–	23µM
CC1=CC(C)(C)N(C(=O)CSc2nnc(N)s2)c2ccccc21	–	–	–	–	–	–
COC(=O)Cc1[nH]nc2c1C(C1C=CCCC1)C(C#N)=C(N)O2 (centres undefined)	?	–	–	–	–	25.9µM
Cc1c(C(=O)NCCCN2CCOCC2)sc2ncnc(N3CCN(c4ccccc4)CC3)c12	16µM	–	?	–	–	21µM
CCOc1ccccc1N1CCN(Cc2cnc(-c3ccccc3)[nH]2)CC1	?	–	–	–	–	23.1µM
CCOc1ccccc1OCCC(=O)OCC(=O)c1ccc[nH]1	–	–	–	–	–	–
c1ccc(CNc2ccccn2)cc1	–	–	–	–	–	–
N/C(=N\O)c1ccccc1N1CCCCC1	–	–	–	–	–	–
O=C(N/N=C/c1c(O)ccc2ccccc12)c1ccc(Br)o1	5.2µM	?	?	?	5.8µM	4.6µM
Cc1c(NC(=O)C(=O)/C=C(/O)c2ccccc2)c(=O)n(-c2ccccc2)n1C	–	–	–	?	–	–
CCOC(=O)C1=C(COC(=O)CCc2ccc(CC)cc2)NC(=O)NC1C (centres undefined)	–	–	–	–	–	–
CCCS(=O)(=O)c1c(S(=O)(=O)CCC)c2c(N)cccn2c1C(=O)c1ccc(OC)cc1	–	–	–	–	–	–
COc1cccc(-c2cc3nc(Nc4ccc(OC)c(OC)c4)n(C)c(=O)c3s2)c1	?	–	?	–	?	?
O=C(Nc1cc([N+](=O)[O-])ccc1C(=O)NCCN1CCOCC1)c1ccccc1	–	·	–	·	–	–
CCN1CCN(c2ncc(C(=O)Nc3cc(Cl)c(OC)cc3OC)c3ccccc23)CC1	?	–	–	–	–	21µM
COc1ccc(C)cc1NC(=O)C1CCN(S(=O)(=O)c2cc(Br)cc3c2N(C(C)=O)CC3)CC1	–	–	·	–	·	–
CCOC(=O)c1[nH]c(C)c(CCC(=O)N2CCN(c3cccc(OC)c3)CC2)c1C	?	–	·	?	·	?
Cc1ccc(Cl)cc1N1CCN(C(=O)c2sc3nc4n(c(=O)c3c2C)CCC4)CC1	15µM	–	·	–	·	15µM
CCOC(=O)N1CCN(C(=O)c2ccc3c(c2)NC(=O)/C(=C\c2ccc(OC)c(OC)c2)S3)CC1	?	?	–	–	–	16µM
C=C1CCN([C@@H](CC(C)C)C(=O)N2CCOCC2)S(=O)(=O)c2ccccc21	–	–	–	–	–	–
NC(=O)c1ccc(NC(=O)COC(=O)C2(c3cccc(F)c3)CCCC2)cc1	?	–	–	–	–	26µM
COc1cccc(NC(=O)CN(C)C(C)C(=O)NC(C)c2ccc(Cl)cc2Cl)c1 (centres undefined)	?	–	–	?	–	18µM
CCOC(=O)C1=C(CN2CCN(c3cccc(Cl)c3)CC2)NC(=O)NC1c1ccc(Cl)cc1 (centres undefined)	?	–	·	–	·	21µM
Cc1ccc(C)c(NC(=O)c2cc(S(=O)(=O)NCCc3ccccc3)ccc2F)c1	23µM	–	·	?	·	?
CN(C)S(=O)(=O)c1ccc(C(=O)NCCc2ccco2)cc1	–	–	?	–	–	23.1µM
O=C1CCCC(=O)N1c1ccc(O)cc1	–	–	–	–	–	–
Cc1ccc2c(c1)sc1nc(-c3cc4cc(Cl)ccc4oc3=O)cn12	–	·	·	·	·	–
